Experiments:
Experiment in all cases: fraction of 1-bp insertions among edited reads; higher = more 1-bp insertion outcomes
Conditions in all cases: mESC; 2uM; 72 h treatment, harvest day 5
Pemetrexed = compound: Nc1nc2[nH]cc(CCc3ccc(C(=O)N[C@@H](CCC(=O)O)C(=O)O)cc3)c2c(=O)[nH]1 [Pemetrexed]
[1] = compound: Nc1ncnc2c1c(-c1cnc3[nH]ccc3c1)nn2C1CCCC1
[2] = compound: O=C(c1cccc(Cl)c1F)N1CCN(Cc2cccc(Nc3nccs3)n2)CC1
Kenpaullone = compound: O=C1Cc2c([nH]c3ccc(Br)cc23)-c2ccccc2N1 [Kenpaullone]
Genistein = compound: O=c1c(-c2ccc(O)cc2)coc2cc(O)cc(O)c12 [Genistein]
[3] = compound: O=c1cc(N2CCOCC2)oc2c(-c3ccc4c(c3)OCCO4)csc12
Mercaptopurine (6-MP) = compound: S=c1[nH]cnc2nc[nH]c12 [Mercaptopurine (6-MP)]
[4] = compound: S=c1nc[nH]c2nc[nH]c12 [6-Mercaptopurine (6-MP) Monohydrate]

Row | Target | fraction of 1-bp insertions among edited reads (Pemetrexed) | fraction of 1-bp insertions among edited reads [1] | fraction of 1-bp insertions among edited reads [2] | fraction of 1-bp insertions among edited reads (Kenpaullone) | fraction of 1-bp insertions among edited reads (Genistein) | fraction of 1-bp insertions among edited reads [3] | fraction of 1-bp insertions among edited reads (Mercaptopurine (6-MP)) | fraction of 1-bp insertions among edited reads [4]
1 | 41.0 (DMSO control at this site: 1-bp insertion 0.022, MH deletion 0.754, edited 0.115) AAAGAGACAGCAGGTATGAATCCATCTTCCTGACCCTTGGGACCAGCCGGGGCAGTGAAGC | 0.0232 | 0.0155 | 0.0392 | 0.0338 | 0.0158 | 0.0195 | 0.0292 | 0.0487
2 | 8.0 GCATGCGTGTTTTGGGACAATGTAGTATACATTTGGGAGGCTCTCAGCTTTTCCCAATAAA | 0.255 | 0.646 |  | 0.441 |  |  |  | 0.442
3 | 15.0 GCGCCTCCAATGACCCAGTGGGATCCTACTCCATAATGGGATCCTGGGGATTCCTCGCTCC |  |  |  |  | 0.0821 |  |  | 0.0929
4 | 26.0 (DMSO control at this site: 1-bp insertion 0.518, MH deletion 0.262, edited 0.026) AGGGCGCGCCCCACGCACTCTGCGGCAAGTCCCTCTGCGGCAAGTCCTCGGCCCGGAAGAC | 0.284 | 0.567 | 0.537 | 0.496 | 0.46 | 0.363 | 0.491 | 0.494
5 | 19.0 (DMSO control at this site: 1-bp insertion 0.121, MH deletion 0.101, edited 0.057) TCTGCAGGGGTCGGAACCCGGGGGCTAGGGCTATCCCGGGGGCTAGGGCTATTAGCGAACC | 0.0345 | 0.138 | 0.109 | 0.0939 | 0.0748 | 0.0634 | 0.0615 | 0.104
6 | 39.0 (DMSO control at this site: 1-bp insertion 0.328, MH deletion 0.371, edited 0.204) CTGCACAGTCACTTAGGATAGGAGAAGATGATGTATAGGGTTTAGTGGGAGATGTTGCAAG | 0.395 |  | 0.45 | 0.572 | 0.372 | 0.355 | 0.407 | 0.417
7 | 25.0 (DMSO control at this site: 1-bp insertion 0.017, MH deletion 0.774, edited 0.143) GGGCCTGAATGGTGTGGACATCTACTCGCTGGTGAGCTGGTGACTGAAAACATTCAGTGGC | 0.0305 | 0.0264 | 0.0219 | 0.0271 | 0.0281 | 0.0315 | 0.0245 | 0.0323
8 | 29.0 (DMSO control at this site: 1-bp insertion 0.084, MH deletion 0.745, edited 0.133) TTGATGAACTTCCTCTTCTTCTCATGTCTCCGGTCTCCGGTAGGCCACGTGCATGGCCACT | 0.0781 | 0.112 | 0.119 | 0.11 | 0.072 | 0.0694 | 0.105 | 0.115
9 | 20.0 (DMSO control at this site: 1-bp insertion 0.349, MH deletion 0.138, edited 0.084) TACAGGTGTAGACTGGTTACGTGGCTGCGGAATTGACTGGTTACGTGGCTGCGGAATTTTG | 0.22 | 0.456 | 0.453 | 0.429 | 0.278 | 0.203 | 0.376 | 0.22
10 | 2.0 (DMSO control at this site: 1-bp insertion 0.364, MH deletion 0.356, edited 0.125) GGTGCCCCCGAGACCTACGCGAACCGAAATCGATGTCCGGTGCGCAAGCAGGGCTGGCGTC | 0.327 | 0.539 | 0.498 | 0.478 | 0.309 | 0.331 | 0.452 | 0.434
11 | 27.0 CCAGAATTAGAACATATCATCTGGACCCTTTTCCATCTGGACCCTTTTCCAGCACACCCTG |  | 0.169 |  | 0.146 | 0.183 | 0.158 | 0.141 | 0.187
12 | 46.0 TTAAGAGCAATGTTCACGCAACTTGAAATTATATCTGTGGTCTTCAAATTGTCTTTTGTCA | 0.309 | 0.0621 |  |  | 0.25 |  |  | 0.17
13 | 5.0 (DMSO control at this site: 1-bp insertion 0.214, MH deletion 0.567, edited 0.105) CGCTGACCCGAGACCTACGCGAACCGAAATCGGCGACCGGTGCGCAAGCAGGGCTGGCGTC | 0.184 | 0.293 | 0.277 | 0.277 | 0.203 | 0.187 | 0.27 | 0.272
14 | 4.0 (DMSO control at this site: 1-bp insertion 0.146, MH deletion 0.523, edited 0.125) ACGCCTTAGTGCACGAGTGACGGGATAATGTGGTCTCAGGTAATTGATAGGCTTCCAACTT | 0.121 | 0.237 | 0.18 | 0.171 | 0.126 | 0.137 | 0.161 | 0.153
15 | 7.0 (DMSO control at this site: 1-bp insertion 0.128, MH deletion 0.374, edited 0.098) TACTCAACCGAGACCTACGCGAACCGAAATCGTATGCCGGTGCGCAAGCAGGGCTGGCGTC | 0.0646 | 0.128 | 0.15 | 0.156 | 0.12 | 0.16 | 0.145 | 0.197
16 | 43.0 (DMSO control at this site: 1-bp insertion 0.134, MH deletion 0.714, edited 0.104) AGTTTAACTTACTCCGGCCAAAAAAGAACTGCACCTCTGGAGCGGGTTAGTGGTGGTGGTA | 0.101 | 0.0907 | 0.0417 | 0.058 | 0.0866 | 0.0822 | 0.0946 | 0.122
17 | 22.0 (DMSO control at this site: 1-bp insertion 0.573, MH deletion 0.229, edited 0.045) CTGATGGTTGAAGGATTTAGCCGGGGTCCTAGACGCCGGGGTCCTAGACGAAAGGGCCACG | 0.447 |  | 0.671 | 0.604 | 0.595 | 0.623 | 0.587 | 0.601
18 | 31.0 (DMSO control at this site: 1-bp insertion 0.315, MH deletion 0.329, edited 0.026) ACCTCCACAGGCTGGGTGGCCCGGAGGCTGGGCGGCCCGGAGGCTGGGCTGGGCGAGTATC | 0.0954 |  | 0.127 | 0.173 | 0.102 | 0.138 | 0.178 | 0.208
19 | 28.0 (DMSO control at this site: 1-bp insertion 0.035, MH deletion 0.77, edited 0.142) TGGTTCTTCCTTTGTAGAGAGTGTTCATCTGGGAATCTGGGACTTGGATGAGACAATCATT | 0.0369 | 0.0494 | 0.0462 | 0.0461 | 0.032 | 0.0316 | 0.0428 | 0.0506
20 | 38.0 (DMSO control at this site: 1-bp insertion 0.063, MH deletion 0.487, edited 0.17) GGGCTGGGTGCTAAAATGAGGAGCTCCAAGAAGACTGAGGTGAACCTGGAGGCCCCTGAGC | 0.0448 | 0.104 | 0.0891 | 0.102 | 0.0646 | 0.0742 | 0.0697 | 0.0502

Reference: the supplement of paper PMC8387472
